The supplement of paper PMC10849652
Of roughly 7,900 targets only a part is listed; those with a hit were picked by preference. About 0.6% of all pairs of compound and target were hits.

Compound: Cc1ccc(NC(=O)c2ccc(CN3CC[C@H](N(C)C)C3)c(C(F)(F)F)c2)cc1Nc1nccc(-c2cncnc2)n1 [bafetinib]
Assay: log2 fold change, soluble protein after heating vs DMSO (PISA); higher = thermal stabilisation; K562 cells, 10 uM, 30 min; active = over 0.2 and 3.5 SD of the protein, either way, in both replicates (recomputed)
In short: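 K562 cells (2×10^6 cells/mL) were treated with 10 μM compound for 30 min, and aliquots were heated for 3 min over 48°C-58°C. Pooled aliquots were extracted in PBS with 0.5% NP-40 at 4°C, and the supernatant after 21,000xg for 90 min was measured by TMTpro 16plex LC-MS/MS with channel sums equalised. Reported thermal stability, relative to control samples and from duplicates, is a log2 fold change.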

Chain of UniProt P00846 (P00846 whole entry, looked up): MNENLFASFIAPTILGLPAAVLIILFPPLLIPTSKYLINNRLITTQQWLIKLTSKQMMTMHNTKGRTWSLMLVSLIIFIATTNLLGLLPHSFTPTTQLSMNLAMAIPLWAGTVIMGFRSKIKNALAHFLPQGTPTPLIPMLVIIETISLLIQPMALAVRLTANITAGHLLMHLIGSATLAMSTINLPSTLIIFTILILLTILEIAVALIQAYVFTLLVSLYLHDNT
Chain of UniProt O14950 (O14950 whole entry, looked up): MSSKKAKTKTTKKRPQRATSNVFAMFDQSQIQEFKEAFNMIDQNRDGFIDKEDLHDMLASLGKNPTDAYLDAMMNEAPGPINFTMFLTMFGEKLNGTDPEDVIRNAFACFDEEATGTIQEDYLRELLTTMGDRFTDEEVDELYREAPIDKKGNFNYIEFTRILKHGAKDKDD
Chain of UniProt Q9BUK6 (Q9BUK6 whole entry, looked up): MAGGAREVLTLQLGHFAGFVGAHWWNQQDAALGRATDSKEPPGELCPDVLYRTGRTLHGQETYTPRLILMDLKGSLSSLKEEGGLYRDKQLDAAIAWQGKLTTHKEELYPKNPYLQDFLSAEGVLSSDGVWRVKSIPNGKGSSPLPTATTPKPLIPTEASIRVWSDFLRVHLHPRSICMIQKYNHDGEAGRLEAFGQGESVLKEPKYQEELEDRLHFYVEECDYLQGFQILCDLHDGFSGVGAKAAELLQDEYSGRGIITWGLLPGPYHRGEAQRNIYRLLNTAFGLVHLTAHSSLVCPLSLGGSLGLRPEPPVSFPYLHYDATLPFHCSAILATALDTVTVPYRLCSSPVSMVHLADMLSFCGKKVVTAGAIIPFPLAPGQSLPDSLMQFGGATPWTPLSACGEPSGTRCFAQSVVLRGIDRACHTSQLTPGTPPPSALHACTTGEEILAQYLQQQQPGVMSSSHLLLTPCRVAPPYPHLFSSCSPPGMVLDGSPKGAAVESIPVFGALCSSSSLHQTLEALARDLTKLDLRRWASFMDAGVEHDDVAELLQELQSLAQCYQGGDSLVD
Chain of UniProt P46934 (P46934 whole entry, looked up): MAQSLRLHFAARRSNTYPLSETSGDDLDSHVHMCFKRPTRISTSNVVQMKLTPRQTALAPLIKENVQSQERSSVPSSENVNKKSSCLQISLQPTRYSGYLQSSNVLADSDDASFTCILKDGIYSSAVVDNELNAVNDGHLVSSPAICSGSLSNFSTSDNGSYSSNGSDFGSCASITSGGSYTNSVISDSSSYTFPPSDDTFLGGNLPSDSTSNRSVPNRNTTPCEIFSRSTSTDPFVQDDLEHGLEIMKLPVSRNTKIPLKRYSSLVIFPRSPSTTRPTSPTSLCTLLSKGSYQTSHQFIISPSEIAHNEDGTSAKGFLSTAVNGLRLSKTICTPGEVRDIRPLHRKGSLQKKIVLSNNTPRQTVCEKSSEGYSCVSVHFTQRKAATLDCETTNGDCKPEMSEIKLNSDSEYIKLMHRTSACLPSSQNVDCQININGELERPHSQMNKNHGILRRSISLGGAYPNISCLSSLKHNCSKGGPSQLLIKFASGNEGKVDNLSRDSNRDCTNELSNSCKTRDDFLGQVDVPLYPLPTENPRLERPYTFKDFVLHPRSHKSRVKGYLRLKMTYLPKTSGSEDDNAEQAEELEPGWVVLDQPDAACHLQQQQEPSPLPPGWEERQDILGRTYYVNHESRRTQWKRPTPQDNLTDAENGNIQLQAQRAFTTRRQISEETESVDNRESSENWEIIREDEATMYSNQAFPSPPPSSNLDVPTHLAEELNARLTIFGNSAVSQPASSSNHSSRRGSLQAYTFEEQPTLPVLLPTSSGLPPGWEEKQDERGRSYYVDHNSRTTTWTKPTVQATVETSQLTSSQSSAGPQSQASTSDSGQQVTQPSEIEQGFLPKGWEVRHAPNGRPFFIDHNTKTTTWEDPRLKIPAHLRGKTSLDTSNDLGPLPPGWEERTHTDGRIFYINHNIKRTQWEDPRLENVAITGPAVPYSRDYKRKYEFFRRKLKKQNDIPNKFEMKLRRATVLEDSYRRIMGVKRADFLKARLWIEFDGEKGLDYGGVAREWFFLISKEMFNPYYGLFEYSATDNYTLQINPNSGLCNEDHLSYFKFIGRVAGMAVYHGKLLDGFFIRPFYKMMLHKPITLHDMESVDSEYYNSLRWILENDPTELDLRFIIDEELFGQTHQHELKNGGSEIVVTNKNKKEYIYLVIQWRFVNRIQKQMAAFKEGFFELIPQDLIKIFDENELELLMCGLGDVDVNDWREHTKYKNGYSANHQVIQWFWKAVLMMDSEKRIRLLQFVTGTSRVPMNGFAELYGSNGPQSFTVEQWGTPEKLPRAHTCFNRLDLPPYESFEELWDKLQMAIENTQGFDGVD
Chain of UniProt Q9ULX3 (Q9ULX3 whole entry, looked up): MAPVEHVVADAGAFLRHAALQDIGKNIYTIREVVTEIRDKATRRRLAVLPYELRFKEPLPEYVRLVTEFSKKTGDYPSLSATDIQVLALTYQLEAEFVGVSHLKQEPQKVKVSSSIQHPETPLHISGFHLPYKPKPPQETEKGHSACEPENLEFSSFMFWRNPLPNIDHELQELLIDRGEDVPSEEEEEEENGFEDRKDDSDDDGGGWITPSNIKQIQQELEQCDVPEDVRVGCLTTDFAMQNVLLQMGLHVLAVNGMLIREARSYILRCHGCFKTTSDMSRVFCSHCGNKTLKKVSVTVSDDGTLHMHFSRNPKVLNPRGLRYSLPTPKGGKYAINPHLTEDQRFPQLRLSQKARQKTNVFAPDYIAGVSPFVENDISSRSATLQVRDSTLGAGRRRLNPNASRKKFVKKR
Chain of UniProt Q15021 (Q15021 whole entry, looked up): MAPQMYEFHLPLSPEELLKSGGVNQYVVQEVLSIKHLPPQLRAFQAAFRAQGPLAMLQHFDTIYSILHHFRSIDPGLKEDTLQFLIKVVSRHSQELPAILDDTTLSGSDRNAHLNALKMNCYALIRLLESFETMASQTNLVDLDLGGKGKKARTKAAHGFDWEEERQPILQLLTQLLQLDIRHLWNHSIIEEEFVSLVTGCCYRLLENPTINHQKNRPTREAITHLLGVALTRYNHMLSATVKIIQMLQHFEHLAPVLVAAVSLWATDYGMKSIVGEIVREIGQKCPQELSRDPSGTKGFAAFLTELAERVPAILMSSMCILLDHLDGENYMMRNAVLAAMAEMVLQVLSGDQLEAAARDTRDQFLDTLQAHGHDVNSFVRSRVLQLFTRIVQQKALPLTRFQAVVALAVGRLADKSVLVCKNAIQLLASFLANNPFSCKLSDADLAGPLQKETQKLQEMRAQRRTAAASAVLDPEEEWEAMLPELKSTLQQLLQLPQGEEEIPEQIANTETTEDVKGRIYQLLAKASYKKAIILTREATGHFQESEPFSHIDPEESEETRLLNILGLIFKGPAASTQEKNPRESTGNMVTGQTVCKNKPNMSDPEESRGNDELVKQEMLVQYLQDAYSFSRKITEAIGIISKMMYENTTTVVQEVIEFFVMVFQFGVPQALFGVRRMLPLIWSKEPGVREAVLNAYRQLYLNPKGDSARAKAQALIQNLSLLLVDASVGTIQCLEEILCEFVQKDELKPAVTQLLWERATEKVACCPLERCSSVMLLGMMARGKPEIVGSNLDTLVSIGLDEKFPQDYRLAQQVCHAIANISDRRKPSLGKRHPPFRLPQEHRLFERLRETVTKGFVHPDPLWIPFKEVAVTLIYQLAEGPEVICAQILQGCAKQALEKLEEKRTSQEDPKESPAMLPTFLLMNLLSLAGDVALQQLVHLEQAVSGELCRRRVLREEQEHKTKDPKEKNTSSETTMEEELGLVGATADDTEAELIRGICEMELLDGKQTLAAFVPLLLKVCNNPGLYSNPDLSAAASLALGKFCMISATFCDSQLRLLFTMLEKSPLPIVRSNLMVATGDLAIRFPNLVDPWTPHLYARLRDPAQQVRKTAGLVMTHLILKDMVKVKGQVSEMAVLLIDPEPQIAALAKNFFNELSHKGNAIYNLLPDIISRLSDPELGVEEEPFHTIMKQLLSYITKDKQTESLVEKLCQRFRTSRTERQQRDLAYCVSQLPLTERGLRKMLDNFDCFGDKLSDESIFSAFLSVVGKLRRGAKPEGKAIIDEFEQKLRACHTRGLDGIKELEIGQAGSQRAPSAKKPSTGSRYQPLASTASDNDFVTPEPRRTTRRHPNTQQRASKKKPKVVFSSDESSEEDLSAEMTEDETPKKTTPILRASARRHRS
Chain of UniProt Q00013 (Q00013 whole entry, looked up): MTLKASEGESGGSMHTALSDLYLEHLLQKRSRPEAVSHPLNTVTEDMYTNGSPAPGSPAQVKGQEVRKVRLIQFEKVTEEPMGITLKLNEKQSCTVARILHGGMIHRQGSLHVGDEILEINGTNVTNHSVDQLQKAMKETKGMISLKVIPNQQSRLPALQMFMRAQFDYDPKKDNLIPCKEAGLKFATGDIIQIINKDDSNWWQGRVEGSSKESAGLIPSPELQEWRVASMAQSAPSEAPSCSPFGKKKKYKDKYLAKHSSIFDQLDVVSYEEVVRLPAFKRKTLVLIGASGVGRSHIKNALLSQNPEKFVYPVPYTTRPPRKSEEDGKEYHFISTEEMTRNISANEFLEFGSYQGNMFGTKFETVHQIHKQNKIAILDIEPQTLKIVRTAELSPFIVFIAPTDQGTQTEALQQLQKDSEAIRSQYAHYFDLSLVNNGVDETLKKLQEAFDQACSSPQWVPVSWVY
Chain of UniProt Q9H1E3 (Q9H1E3 whole entry, looked up): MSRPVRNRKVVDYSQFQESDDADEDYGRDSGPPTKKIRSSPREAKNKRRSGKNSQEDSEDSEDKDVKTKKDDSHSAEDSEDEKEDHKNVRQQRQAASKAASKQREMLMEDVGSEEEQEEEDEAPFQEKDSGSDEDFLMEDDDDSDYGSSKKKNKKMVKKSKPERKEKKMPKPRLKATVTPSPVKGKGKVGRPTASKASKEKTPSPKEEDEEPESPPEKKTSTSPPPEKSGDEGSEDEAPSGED

log2 fold change, inactive:
MT-ATP6 (UniProt P00846) 0.162
MRPS2 (UniProt Q9Y399) 0.191
NOB1 (UniProt Q9ULX3) 0.014
MPP1 (UniProt Q00013) 0.043
NUCKS1 (UniProt Q9H1E3) -0.114
ORC3 isoform 2 (UniProt Q9UBD5) -0.032
NOLC1 isoform 2 (UniProt Q14978) 0.105
NEDD4 isoform 4 (UniProt P46934) -0.067
MRPS22 (UniProt P82650) 0.233
MSTO1 (UniProt Q9BUK6) -0.03
NCAPD2 (UniProt Q15021) 0.03
MYL12B (UniProt O14950) -0.049
NEU1 (UniProt Q99519) -0.212
NA, A0A096LPI6 -0.076
MRPS33 (UniProt Q9Y291) 0.123
